Among the data in article PMC5700166 are binding signal values, retold here.

Numbering of substitutions follows the chain as printed.

What all share (test): protein-binding microarray (PBM); PBM: ~300 nM protein, 6 mM HEPES pH 7.8, 80 mM KCl, 0.5 mM EDTA, 0.5 mM EGTA, 6% glycerol, 35 ng/ul poly-dIdC, 1% milk, 1 h, room temperature; Ap Aiptasia and Nv Nematostella (sea anemones) / Co Capsaspora / Aq Amphimedon (sponge) / Dm Drosophila / Hu human; RHD is the Rel homology domain; high values mean tight binding
Holding throughout (settings): dsDNA, one strand shown

One experiment concerns the target T1, GST-Ap-NF-kB RHD (Exaiptasia pallida (Aiptasia), UniProt A0A913YAJ5 2-422).
T1 sequence: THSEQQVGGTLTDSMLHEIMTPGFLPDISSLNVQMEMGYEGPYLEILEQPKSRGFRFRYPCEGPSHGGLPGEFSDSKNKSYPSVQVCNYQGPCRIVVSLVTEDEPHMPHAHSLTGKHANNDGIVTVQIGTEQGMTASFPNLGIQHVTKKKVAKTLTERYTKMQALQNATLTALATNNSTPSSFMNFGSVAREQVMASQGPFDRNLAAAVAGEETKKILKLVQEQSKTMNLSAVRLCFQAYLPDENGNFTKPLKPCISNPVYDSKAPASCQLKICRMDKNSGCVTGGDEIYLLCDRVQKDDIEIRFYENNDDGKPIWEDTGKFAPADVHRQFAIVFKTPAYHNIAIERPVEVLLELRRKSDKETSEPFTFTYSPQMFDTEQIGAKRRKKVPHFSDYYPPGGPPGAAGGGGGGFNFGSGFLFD

For experiment [1], the target named is T2, GST-Nv-NF-kB (Cys allele) (Nematostella vectensis, UniProt E5G601 2-411).
T2 sequence: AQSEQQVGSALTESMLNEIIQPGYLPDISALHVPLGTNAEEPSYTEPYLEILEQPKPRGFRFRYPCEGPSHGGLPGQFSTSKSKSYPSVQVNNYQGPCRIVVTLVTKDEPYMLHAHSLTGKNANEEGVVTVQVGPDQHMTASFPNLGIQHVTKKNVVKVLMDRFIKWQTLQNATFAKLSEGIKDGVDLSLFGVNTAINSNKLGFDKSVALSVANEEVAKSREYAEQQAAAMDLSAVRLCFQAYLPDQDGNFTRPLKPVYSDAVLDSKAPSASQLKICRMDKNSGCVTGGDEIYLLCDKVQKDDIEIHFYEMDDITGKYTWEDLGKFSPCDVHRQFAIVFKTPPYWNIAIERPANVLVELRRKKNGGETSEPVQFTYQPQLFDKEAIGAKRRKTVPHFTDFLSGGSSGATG

Experiment [2] has as its target T3, GST-Nv-NF-kB (Ser allele) (Nematostella vectensis, UniProt A7UNT2 2-411).
T3 sequence: T2 sequence with Q21R, C66S, S207N, E215Q, V217A, E225K, A268E, D399E

For the next experiment, the target named is T4, GST-Co-NF-kB (Capsaspora owczarzaki, UniProt F1ARL5 200-546).
T4 sequence: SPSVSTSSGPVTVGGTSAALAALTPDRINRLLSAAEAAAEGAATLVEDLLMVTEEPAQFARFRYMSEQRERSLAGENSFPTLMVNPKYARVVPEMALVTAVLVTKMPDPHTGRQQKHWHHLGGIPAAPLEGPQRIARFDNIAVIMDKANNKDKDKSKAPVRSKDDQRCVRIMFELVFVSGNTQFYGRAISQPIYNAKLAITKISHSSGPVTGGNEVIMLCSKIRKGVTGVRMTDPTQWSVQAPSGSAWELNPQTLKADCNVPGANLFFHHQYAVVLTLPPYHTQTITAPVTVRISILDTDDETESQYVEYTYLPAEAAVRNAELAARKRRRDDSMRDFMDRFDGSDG

The target in the next experiment is T5, GST-Dm-Relish (Drosophila melanogaster, UniProt Q94527 99-473).
T5 sequence: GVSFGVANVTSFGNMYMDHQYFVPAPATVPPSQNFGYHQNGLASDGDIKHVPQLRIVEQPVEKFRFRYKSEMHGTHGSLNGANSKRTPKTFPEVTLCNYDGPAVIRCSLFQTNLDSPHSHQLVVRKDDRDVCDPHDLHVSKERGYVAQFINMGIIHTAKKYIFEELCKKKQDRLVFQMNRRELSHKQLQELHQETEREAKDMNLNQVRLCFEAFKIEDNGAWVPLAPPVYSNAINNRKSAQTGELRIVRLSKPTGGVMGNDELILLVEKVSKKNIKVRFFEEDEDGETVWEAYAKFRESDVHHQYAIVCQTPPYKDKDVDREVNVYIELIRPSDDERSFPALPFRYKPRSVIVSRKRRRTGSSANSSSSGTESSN

Another experiment deals with T6, GST-Aq-NF-kB (Amphimedon queenslandica, UniProt A9Y5G7 2-389).
T6 sequence: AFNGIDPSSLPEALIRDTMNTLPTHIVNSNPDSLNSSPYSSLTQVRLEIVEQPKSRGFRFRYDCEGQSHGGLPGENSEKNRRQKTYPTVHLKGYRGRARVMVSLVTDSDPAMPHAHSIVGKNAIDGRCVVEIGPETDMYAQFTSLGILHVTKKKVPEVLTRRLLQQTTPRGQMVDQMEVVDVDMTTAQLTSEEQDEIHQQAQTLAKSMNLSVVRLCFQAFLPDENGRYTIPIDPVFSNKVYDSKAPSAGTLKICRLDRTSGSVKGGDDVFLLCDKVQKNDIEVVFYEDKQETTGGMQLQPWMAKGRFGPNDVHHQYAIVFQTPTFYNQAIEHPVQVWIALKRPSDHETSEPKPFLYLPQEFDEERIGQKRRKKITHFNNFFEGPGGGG

In the next experiment the target is GST-Hu-p50 (Homo sapiens, UniProt P19838 7-356).
Sequence of GST-Hu-p50 (P19838 7-356): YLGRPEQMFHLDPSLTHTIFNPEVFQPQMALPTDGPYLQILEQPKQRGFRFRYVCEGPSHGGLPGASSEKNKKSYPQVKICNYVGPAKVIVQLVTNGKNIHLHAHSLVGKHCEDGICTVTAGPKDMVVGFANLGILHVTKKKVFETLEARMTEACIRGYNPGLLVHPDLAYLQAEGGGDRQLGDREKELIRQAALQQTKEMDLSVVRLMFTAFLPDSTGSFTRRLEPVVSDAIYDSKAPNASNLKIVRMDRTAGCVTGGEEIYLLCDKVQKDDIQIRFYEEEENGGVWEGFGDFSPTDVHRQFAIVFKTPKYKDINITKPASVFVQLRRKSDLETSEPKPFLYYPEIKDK

As for “CCGATTAACATCAGGGGAAAGGATGATGTTAATCGGGTCTTGATTCGCTTGACGCTGCTG”, the binding signal in the experiment with GST-Ap-NF-kB RHD turned out to be 4.44 z-score; in experiment [1], 5.7 z-score; in experiment [2] it was 6.71 z-score; with GST-Co-NF-kB, 4.77 z-score; with GST-Dm-Relish it was 1.2 z-score; in the experiment with GST-Aq-NF-kB, 4.14 z-score. Also, the binding signal with GST-Hu-p50 came out at 3.87 z-score.
As for “CCGATTAACATCAAAATTCCCAGTGATGTTAATCGGGTCTTGATTCGCTTGACGCTGCTG”, the binding signal in the experiment with GST-Ap-NF-kB RHD came out at 3.76 z-score; in experiment [1], 5.07 z-score; in experiment [2], 4.98 z-score; with GST-Co-NF-kB it was 4.87 z-score; with GST-Dm-Relish, 5.12 z-score; in the experiment with GST-Aq-NF-kB, 4.23 z-score. In the experiment with GST-Hu-p50, this sequence had a binding signal of 4.24 z-score.
In the case of “CCGATTAACATCAGGGAAATCAATGATGTTAATCGGGTCTTGATTCGCTTGACGCTGCTG”, the binding signal with GST-Ap-NF-kB RHD worked out at 2.16 z-score; in experiment [1], 3.6 z-score; in experiment [2], 4.65 z-score; with GST-Co-NF-kB, 3.49 z-score; in the experiment with GST-Dm-Relish, 1.09 z-score; with GST-Aq-NF-kB, 2.67 z-score. In addition, the binding signal with GST-Hu-p50 was found to be 2.57 z-score.
Consider “CCGATTAACATCAAAAACCCCCATGATGTTAATCGGGTCTTGATTCGCTTGACGCTGCTG”, for which the binding signal with GST-Ap-NF-kB RHD was determined as 9.51 z-score; in experiment [1], 8.21 z-score; in experiment [2], 9 z-score; in the experiment with GST-Co-NF-kB, 3.93 z-score; with GST-Dm-Relish it was 9.82 z-score; with GST-Aq-NF-kB, 7.68 z-score. The binding signal with GST-Hu-p50 is 7.91 z-score.
Take “CCGATTAACATCAGGGGGTTTAATGATGTTAATCGGGTCTTGATTCGCTTGACGCTGCTG”: the binding signal in the experiment with GST-Ap-NF-kB RHD amounted to 6.88 z-score; in experiment [1], 5.26 z-score; in experiment [2] it was 6.77 z-score; with GST-Co-NF-kB, 2.64 z-score; in the experiment with GST-Dm-Relish, 7.87 z-score; with GST-Aq-NF-kB it was 5.24 z-score. This sequence also had a binding signal in the experiment with GST-Hu-p50 of 6.62 z-score.
As to “CCGATTAACATCACAAGTTTCCCTGATGTTAATCGGGTCTTGATTCGCTTGACGCTGCTG”, the binding signal was determined as 4.14 z-score with GST-Ap-NF-kB RHD; 5.33 z-score in experiment [1]; 5.84 z-score in experiment [2]; 4.92 z-score in the experiment with GST-Co-NF-kB; 2.52 z-score with GST-Dm-Relish; 5.24 z-score with GST-Aq-NF-kB. Further, the binding signal with GST-Hu-p50 worked out at 4.17 z-score.
As for “CCGATTAACATCAAGTTCCCCCATGATGTTAATCGGGTCTTGATTCGCTTGACGCTGCTG”, the binding signal with GST-Ap-NF-kB RHD turned out to be 7.14 z-score; in experiment [1], 6.4 z-score; in experiment [2] it was 6.97 z-score; in the experiment with GST-Co-NF-kB it was 10.1 z-score; in the experiment with GST-Dm-Relish it was 4.93 z-score; with GST-Aq-NF-kB, 5.56 z-score. For the same sequence, the binding signal in the experiment with GST-Hu-p50 is 6.24 z-score.
As for “CCGATTAACATCAATAATCCCCCTGATGTTAATCGGGTCTTGATTCGCTTGACGCTGCTG”, the binding signal with GST-Ap-NF-kB RHD worked out at 8.84 z-score; in experiment [1], 8.72 z-score; in experiment [2], 9.49 z-score; with GST-Co-NF-kB, 6.87 z-score; in the experiment with GST-Dm-Relish, 8.23 z-score; with GST-Aq-NF-kB, 7.52 z-score. In addition, the binding signal with GST-Hu-p50 came out at 7.52 z-score.
Regarding “CCGATTAACATCAAATTCCCGCCTGATGTTAATCGGGTCTTGATTCGCTTGACGCTGCTG”, the binding signal with GST-Ap-NF-kB RHD came to 3.27 z-score; in experiment [1], 4.23 z-score; in experiment [2] it was 4.63 z-score; in the experiment with GST-Co-NF-kB, 3.86 z-score; in the experiment with GST-Dm-Relish, 3.49 z-score; with GST-Aq-NF-kB, 3.39 z-score. The binding signal in the experiment with GST-Hu-p50 amounted to 3.12 z-score.
With “CCGATTAACATCAGATTTCCCCATGATGTTAATCGGGTCTTGATTCGCTTGACGCTGCTG”, the binding signal with GST-Ap-NF-kB RHD is 7.4 z-score; in experiment [1], 8.26 z-score; in experiment [2] it was 9.52 z-score; with GST-Co-NF-kB, 8.5 z-score; in the experiment with GST-Dm-Relish, 3.76 z-score; with GST-Aq-NF-kB it was 5.45 z-score. The binding signal with GST-Hu-p50 was 6.16 z-score.
In the case of “CCGATTAACATCACTTATCCCCCTGATGTTAATCGGGTCTTGATTCGCTTGACGCTGCTG”, the binding signal was found to be 4.81 z-score in the experiment with GST-Ap-NF-kB RHD; 3.72 z-score in experiment [1]; 4.72 z-score in experiment [2]; 6.68 z-score with GST-Co-NF-kB; 2.71 z-score with GST-Dm-Relish; 3.72 z-score in the experiment with GST-Aq-NF-kB. This sequence gave a binding signal with GST-Hu-p50 of 4.19 z-score.
